Our source for the inhibition values is ChEMBL document CHEMBL3433997, “St. Jude Leishmania screening dataset” (2016).

One may read the inhibition as the relative decrease from the control value, in per cent.

The target of this assay is Glucose transporter (Leishmania mexicana) (UniProt O61059). Kind of assay: ST_JUDE_LEISH: Cytotoxicity at 2uM final concentration against transgenic Leishmania Mexicana promastigotes LmGT2 that are glucose transport deficient and complemented with the L. Mexicana glucose transporter 2. Activity is measured by DNA content using SYBR green in vitro. Format: functional.
Take `CCCCn1c(Sc2ccc(C#N)c([N+](=O)[O-])c2)nnc1-c1ccc(OC)cc1`: the inhibition came to 0.78%.
Take `Cc1cc(-c2ccc(NC(=O)N3CCc4cc(Cl)c(N5CCN(C)CC5)cc43)cc2)ccc1C#N`: the inhibition came out at 81.7%.
Turning to `C=C1N(C)c2cc([N+](=O)[O-])c(N)cc2C1(C)C`, the inhibition is -1.11%.
For the compound `CCOc1cc(C=Cc2nc(O)c3ccccc3n2)cc(Cl)c1O`, the inhibition was determined as 2.7%.
As to `COc1ccc2ncc(Cl)c(CCN3CCC(NCc4ccc5c(n4)NC(=O)CS5)CC3)c2c1`, the inhibition was 2.97%.
Regarding `COc1ccc(C2CC(c3cccs3)=NN2C(=O)CNc2cccc(C#N)c2)cc1OC` (stereo unspecified), the inhibition was 2.41%.
As to `NCc1cccc(-c2ccccc2CNC2CCN(Cc3ccccc3)CC2)c1`, the inhibition came to 6.92%.
Turning to `c1cc(Nc2nccc(-c3cnn4ncccc34)n2)cc(-c2cnco2)c1`, the inhibition came out at 63.1%.
The result for `Cc1ccccc1OCCCN1CCN(CC(c2ccc(F)cc2)N2CCN(C(C)C)CC2)CC1` (stereo unspecified) reads 14.9%; that for `CCc1ccccc1OCCCON1C(=N)N=C(N)NC1(C)C`, 29.2%; that for `O=C(Cc1cccs1)NCC(c1ccccc1Cl)c1c[nH]c2ccccc12` (stereo unspecified), 1.14%.
Turning to `COc1cc(NC(=O)/C=C/c2cc(F)cc(F)c2F)cc(OCCN2CCN(CCN3CCOCC3)CC2)c1`, the inhibition came out at 2.54%.
The result for `NCCCN(Cc1ccc(Cl)c(Cl)c1)C(=O)Nc1ccc(Cl)c(Cl)c1` reads 10.1%; that for `O=C(c1ccc(Cl)cc1)N1CCCC(C(=O)N(Cc2nnc(-c3ccccc3Cl)o2)C2CC2)C1` (stereo unspecified), -0.04%; that for `COc1ccc(S(=O)(=O)N(CCCN2CCN(C)CC2)Cc2csc(-c3ccc(CNCc4ccccc4)cc3)n2)cc1`, 1.67%.
The result for `CCOc1ccc(C2CCN(CCCCNC(=O)c3ccc(NC(=O)c4ccc(Cl)cc4)cc3)CC2)c(CC)c1` reads -0.33%.
